For 23 compounds, outcome results are on record in PubChem BioAssay (EPA / NIEHS).

Inconclusive results are not listed. Activity calls are given as the source filed them. Rule for the calls: active = hit-call score of the fitted dose curve at least 0.9, where 1 is the maximum; inconclusive = response in the unintended direction; inactive = score below 0.9.

Sequence of Glucocorticoid receptor (Homo sapiens) (P04150 whole entry, looked up, the tested form may be a part): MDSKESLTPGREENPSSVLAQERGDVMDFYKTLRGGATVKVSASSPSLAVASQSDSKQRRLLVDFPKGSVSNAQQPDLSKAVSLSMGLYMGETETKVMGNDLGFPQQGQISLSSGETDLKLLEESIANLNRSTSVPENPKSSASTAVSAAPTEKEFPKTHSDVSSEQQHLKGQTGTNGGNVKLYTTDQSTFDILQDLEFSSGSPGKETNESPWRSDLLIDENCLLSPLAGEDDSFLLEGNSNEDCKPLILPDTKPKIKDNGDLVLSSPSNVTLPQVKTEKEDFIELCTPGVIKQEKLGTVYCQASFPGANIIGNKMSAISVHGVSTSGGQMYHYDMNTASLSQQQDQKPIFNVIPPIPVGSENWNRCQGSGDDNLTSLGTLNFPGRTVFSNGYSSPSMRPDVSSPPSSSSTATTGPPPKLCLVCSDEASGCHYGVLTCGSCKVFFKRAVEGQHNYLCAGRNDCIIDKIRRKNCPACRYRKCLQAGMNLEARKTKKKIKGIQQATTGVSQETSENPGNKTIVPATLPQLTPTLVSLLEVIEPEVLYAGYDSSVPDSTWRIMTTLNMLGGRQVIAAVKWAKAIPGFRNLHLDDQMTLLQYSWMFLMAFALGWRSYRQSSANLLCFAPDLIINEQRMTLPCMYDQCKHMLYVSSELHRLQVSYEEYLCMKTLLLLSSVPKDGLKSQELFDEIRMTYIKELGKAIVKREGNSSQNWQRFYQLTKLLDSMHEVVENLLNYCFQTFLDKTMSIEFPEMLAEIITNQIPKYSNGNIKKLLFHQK

This test deals with Glucocorticoid receptor (Homo sapiens) (UniProt P04150). The test is described as follows: ATG_GR_TRANS: Attagene TRANS-FACTORIAL HepG2 Assay for human Glucocorticoid Receptor (GR) (AID 2282978).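 Note: activators score as hits since higher reporter transcript over DMSO is fitted.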 To be noted: HepG2 Attagene TRANS GR reporter, mRNA transcription. In short, it runs like this:
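Exogenous NR-GAL4 fusion activity was assessed through induced GAL4-UAS reporter transcripts in transfected human HepG2 cells, quantified after 24 h by RT-PCR and fluorescent capillary electrophoresis with DMSO as baseline.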
In the case of `CCCCOC(=O)C(C)O` (stereo not drawn), the result was inactive. Under `CCCCCCCCCCCC(=O)Cl` stands “inactive”; under `c1ccc(C[P+](c2ccccc2)(c2ccccc2)c2ccccc2)cc1`, “inactive”; under `O=C(Cl)c1ccc(Cl)cc1Cl`, “inactive”.

Turning to `O=S(=O)(O)CCC(F)(F)C(F)(F)C(F)(F)C(F)(F)C(F)(F)C(F)(F)C(F)(F)C(F)(F)F`, the result was inactive. Under `OCCCc1cccnc1` stands “inactive”; under `CC(C)CCCC(C)CCO` (stereo not drawn), “inactive”; under `CCc1ccc(C)nc1`, “inactive”. Under `CCN=C1C=CC(=C(c2ccc(N(CC)CC)cc2)c2ccc(N(CC)CC)cc2)c2ccccc21` stands “inactive”; under `CC(C)C(=O)OCc1ccccc1`, “inactive”; under `CCCCCCCCCCCCC[N+](C)(C)Cc1ccccc1`, “inactive”.

With `OC(O)C(F)(F)C(F)(F)F`, the result was inactive. Under `C[Si](C)O[Si](C)C` stands “inactive”.

As for `COC(=O)c1ccc(C=O)cc1`, the compound was classed as inactive.

For `NCC(F)(F)C(F)(F)C(F)(F)C(F)(F)C(F)(F)C(F)(F)C(F)(F)C(F)(F)F`, the outcome was inactive.

As to `OCC(O)CC(F)(F)C(F)(F)C(F)(F)C(F)(F)F` (stereo not drawn), the compound was classed as inactive. As to `O=C(O)CCC(F)(F)C(F)(F)C(F)(F)C(F)(F)C(F)(F)C(F)(F)C(F)(F)F`, the result was inactive. Under `CCCCCC/C=C/CCCCCCCC(=O)O` stands “inactive”; under `C=CC(=O)OCCC(F)(F)C(F)(F)C(F)(F)C(F)(F)F`, “inactive”. For `O=C(O)C(F)(F)C(F)(F)C(F)(F)OC(F)(C(F)(F)F)C(F)(F)F`, the compound was called inactive.

As to `C=CCOC(=O)CC(C)C`, the result was inactive. Under `CCN(CC)c1ccc2c(c1)Oc1cc(N(CC)CC)ccc1C21OC(=O)c2ccccc21` stands “inactive”; under `CCOCOCC`, “inactive”.
